# Structures can show the parent of a compound that is named as a salt.
# Test system: Danio rerio larvae (5 dpf)
# Experiment: difference in activity during first hour vs DMSO (percentage points); higher = more activity than DMSO
# Conditions: 10 µM; exposure time 6 h
# Procedure, shortened: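 In 96-well plates, 48 wild-type zebrafish larvae aged 5 dpf per compound received 100 µL egg water with library compound at 10 µM final for 6 h. Three hours into this, a 3-h programme of moving lines and 100 ms, 400Hz tones ran at 28.5 ℃ while plates were photographed every 6 s. Z-LaP Tracker scored the behaviours, and each is given as the compound mean minus the vehicle control mean in percentage points.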
row,Compound,difference in activity during first hour
1,COc1cc(Cc2cnc(N)nc2N)cc(OC)c1OC [Trimethoprim],12.5
2,C=CC[N+]1([C@H]2C[C@H]3[C@@H]4CC[C@H]5C[C@H](O)[C@@H](N6CCOCC6)C[C@]5(C)[C@H]4CC[C@]3(C)[C@H]2OC(C)=O)CCCC1 [Rocuronium (bromide)],-1.74
3,CCOc1ccc2ccccc2c1C(=O)N[C@@H]1C(=O)N2[C@@H]1SC(C)(C)[C@@H]2C(=O)O [Nafcillin (sodium salt hydrate)],19.4
4,CN1C(C(=O)Nc2ccccn2)=C(O)c2ccccc2S1(=O)=O [Piroxicam],4.07
5,CC(=O)O[C@H]1C[C@@H]2CC[C@@H]3[C@H](CC[C@@]4(C)[C@H]3C[C@H]([N+]3(C)CCCCC3)[C@@H]4OC(C)=O)[C@@]2(C)C[C@@H]1N1CCCCC1 [Vecuronium (bromide)],-6.01
6,O=C1[C@@H]2[C@H]3CC[C@H](C3)[C@@H]2C(=O)N1C[C@@H]1CCCC[C@H]1CN1CCN(c2nsc3ccccc23)CC1 [Lurasidone],-1.19
7,CC(=O)CCCCn1c(=O)c2c(ncn2C)n(C)c1=O [Pentoxifylline],8.3
8,CNS(=O)(=O)CCc1ccc2[nH]cc(C3CCN(C)CC3)c2c1 [Naratriptan (hydrochloride)],-1.59
9,C[C@]12C=CC(=O)C=C1CC[C@@H]1[C@@H]2[C@@H](O)C[C@@]2(C)[C@H]1CC[C@]2(O)C(=O)CO [Prednisolone],13.7
10,CN(C)CCC(c1ccc(Cl)cc1)c1ccccn1 (stereo not drawn) [Chlorpheniramine (maleate)],-11.1
11,COc1ccc2c(c1)c(CC(=O)O)c(C)n2C(=O)c1ccc(Cl)cc1 [Indomethacin],2.47
12,COc1ccc(C(=O)CC(=O)c2ccc(C(C)(C)C)cc2)cc1 [Avobenzone],-6.34
13,Cc1cc(C(C)(C)C)c(O)c(C)c1CC1=NCCN1 [Oxymetazoline (hydrochloride)],-13.2
14,N[C@@H]1CCCCN(c2c(F)cc3c(=O)c(C(=O)O)cn(C4CC4)c3c2Cl)C1 [Besifloxacin (hydrochloride)],5.97
15,Cc1ccccc1N1C(=O)c2cc(S(N)(=O)=O)c(Cl)cc2NC1C (stereo not drawn) [Metolazone],-12.7
16,CNCc1ccc(-c2[nH]c3cc(F)cc4c3c2CCNC4=O)cc1 [Rucaparib],-11
17,Nc1nc(F)nc2c1ncn2[C@@H]1O[C@H](COP(=O)(O)O)[C@@H](O)[C@@H]1O [Fludarabine Phosphate],3.53
18,C=C[C@H]1CN2CC[C@H]1C[C@H]2[C@H](O)c1ccnc2ccc(OC)cc12 [Quinine],-2.96
19,O=c1[nH]cc(F)c(=O)[nH]1 [5-Fluorouracil],-1.12

row,Compound,difference in activity during first hour
1,CCCN(CCc1cccs1)[C@H]1CCc2c(O)cccc2C1 [Rotigotine],-23.8
2,CN(C)C(=O)c1cc2cnc(Nc3ccc(N4CCNCC4)cn3)nc2n1C1CCCC1,2.64
3,OCCN(CCO)c1nc(N2CCCCC2)c2nc(N(CCO)CCO)nc(N3CCCCC3)c2n1 [Dipyridamole],10.2
4,COc1ccc(C[C@@H](C)NC[C@H](O)c2ccc(O)c(NC=O)c2)cc1 [Arformoterol (tartrate)],39
5,O=C(O)COCCN1CCN(C(c2ccccc2)c2ccc(Cl)cc2)CC1 (stereo not drawn) [Cetirizine (hydrochloride)],4.04
6,CC1(C)C[C@@H]1C(=O)N/C(=C\CCCCSC[C@H](N)C(=O)O)C(=O)O [Cilastatin],15
7,CNCCC=C1c2ccccc2CCc2ccccc21 [Nortriptyline (hydrochloride)],-17.9
8,CC(=O)OCC(=O)[C@@]1(OC(C)=O)[C@@H](C)C[C@H]2[C@@H]3C[C@H](F)C4=CC(=O)C=C[C@]4(C)[C@@]3(F)[C@@H](O)C[C@@]21C [Diflorasone Diacetate],-4.84
9,CC(=O)OCC(CCn1cnc2cnc(N)nc21)COC(C)=O [Famciclovir],-7.41
10,COc1cc(CNC(=O)CCCC/C=C/C(C)C)ccc1O [Capsaicin],-6.37
11,CN(C)C/C=C/C(=O)Nc1cc2c(Nc3ccc(F)c(Cl)c3)ncnc2cc1O[C@H]1CCOC1 [Afatinib (maleate)],-11.3
12,COc1ccc(CC(C)NCC(O)c2ccc(O)c(NC=O)c2)cc1 (stereo not drawn) [Formoterol (hemifumarate hydrate)],49.1
13,OC[C@H]1NC[C@H](O)[C@@H](O)[C@H]1O [1-Deoxygalactonojirimycin (hydrochloride)],16.8
14,C[C@H]1COc2c(N3CCN(C)CC3)c(F)cc3c(=O)c(C(=O)O)cn1c23 [Levofloxacin],16.5
15,CC(C)(C(=O)c1cccnc1)c1cccnc1 [Metyrapone],-0.661
16,NS(=O)(=O)c1cc2c(cc1C(F)(F)F)NCNS2(=O)=O [Hydroflumethiazide],0.32
17,CC(C)C(=O)OCC(=O)[C@@]12O[C@H](C3CCCCC3)O[C@@H]1C[C@H]1[C@@H]3CCC4=CC(=O)C=C[C@]4(C)[C@H]3[C@@H](O)C[C@@]12C [Ciclesonide],-7.9
18,CN1CCC[C@@H]1CCO[C@](C)(c1ccccc1)c1ccc(Cl)cc1 [Clemastine (fumarate)],-0.468
19,CC(=O)O[C@]1(C(C)=O)CC[C@H]2[C@@H]3C=C(C)C4=CC(=O)CC[C@]4(C)[C@H]3CC[C@@]21C [Megestryl Acetate],4.4

# — the supplement of paper PMC10515830
